Assay outcomes: PubChem BioAssay, National Center for Advancing Translational Sciences (NCATS)
A selection: hits, their analogues and other compounds. The true share with any hit is near 3.5%.
Tau fibril ThT = qHTS for Inhibitors of Tau Fibril Formation, Thioflavin T Binding. Microtubule-associated protein tau (Homo sapiens), P10636. recombinant tau K18 P301L, heparin-induced fibrillization, ThT fluorescence. Potency, µM (titrated, usually from 57.4 µM), without a hit: top-dose activity, negative = inhibition, hits mostly inhibitors. 2.1% of 270,000 active; note: nearly all actives have a fitted effect of over 55% in size
Target sequence (P10636 561-689 P618L limits assumed): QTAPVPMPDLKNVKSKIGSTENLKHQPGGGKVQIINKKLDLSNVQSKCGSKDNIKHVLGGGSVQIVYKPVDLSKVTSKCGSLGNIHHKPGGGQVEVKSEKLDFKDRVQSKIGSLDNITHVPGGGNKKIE
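Heparin-induced (20 uM) aggregation of recombinant human K18 P301L tau, 15 uM unlabeled with 0.24 uM labeled, pH 7 acetate buffer, 6 hr at 37 C with compound. Fibrils quantified by 30 uM ThT fluorescence after 1 hr ambient incubation.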
TexasRed fluor = Total Fluorescence Counterscreen for Inhibitors of the Interaction of Thyroid Hormone Receptor and Steroid Receptor Coregulator 2; TRb/SRC2 Texas Red total fluorescence interference; Potency, µM (highest dose often 106 µM), for inactives: top-dose fluorescence change, negative = quenching; 0.29% of 280,000 active; AID 1479, 2009; active = well fitted curve in either direction with a large enough effect; inconclusive = small, poorly fitted or top-dose-only effect
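Human TRβ ligand-binding domain (0.6 uM) and Texas Red SRC2 peptide (20 nM) in Tris buffer with 1 uM T3 and 5% DMSO were incubated with pinned compound for 5 hr at ambient temperature. Total fluorescence was computed as S + 2P (555/632 nm).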
TRb SRC2 PPI = qHTS for Inhibitors of the Interaction of Thyroid Hormone Receptor and Steroid Receptor Coregulator 2. Thyroid hormone receptor beta (Homo sapiens), P10828. TRbeta-SRC2 peptide binding, fluorescence polarization; receptor liganded with 1 µM T3. Potency, µM (top dose mostly 106 µM), without a hit: top-dose activity change, negative = inhibition, most hits filed as inhibitors. 0.065% of 280,000 active;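 note: plate controls were bound peptide for no effect and peptide without receptor for full effect; nearly all actives have a fitted effect of over 50% in size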
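Binding of a 20-amino-acid Texas Red SRC2 peptide (20 nM) to TRb ligand-binding domain (0.6 uM) with agonist T3 at 1 uM was followed by fluorescence polarization after a 5 hr room-temperature incubation.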
Tau fluor counter = Counterscreen qHTS for Inhibitors of Tau Fibril Formation, Fluorescence Polarization; Potency, µM (top dose mostly 57.7 µM), for inactives: at the highest dose activity change, negative = decrease; tau K18 P301L Alexa594 fluorescence, heparin fibrillization; 0.93% of 280,000 active; note: nearly all actives have a fitted effect of over 55% in size
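Human K18 P301L tau (15 uM unlabeled plus 0.24 uM Alexa 594-labeled, final) in 100 mM sodium acetate pH 7 was mixed with compound and 20 uM heparin and incubated 6 hr at 37 C.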
KDM4E inh = qHTS Assay for Inhibitors of Human Jumonji Domain Containing 2E (JMJD2E) | Lysine-specific demethylase 4E (Homo sapiens), B2RXH2 | JMJD2E catalytic domain, FDH-coupled NADH fluorescence (FDH is formaldehyde dehydrogenase) | Potency, µM (series often up to 57.1 µM), for inactives: at the highest dose activity change, negative = inhibition, usual class: inhibitors | 1.6% of 230,000 active; active = well fitted inhibition curve with a large enough effect, not every such curve was filed as active; inconclusive = small, poorly fitted or top-dose-only effect, or another doubt; inactive = no such curve, though single readings can be large or run the other way;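 note: 0% = wells with enzyme and -100% = buffer wells without enzyme; nearly all actives have a fitted effect of over 50% in size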
Target sequence (B2RXH2 1-337 limits assumed): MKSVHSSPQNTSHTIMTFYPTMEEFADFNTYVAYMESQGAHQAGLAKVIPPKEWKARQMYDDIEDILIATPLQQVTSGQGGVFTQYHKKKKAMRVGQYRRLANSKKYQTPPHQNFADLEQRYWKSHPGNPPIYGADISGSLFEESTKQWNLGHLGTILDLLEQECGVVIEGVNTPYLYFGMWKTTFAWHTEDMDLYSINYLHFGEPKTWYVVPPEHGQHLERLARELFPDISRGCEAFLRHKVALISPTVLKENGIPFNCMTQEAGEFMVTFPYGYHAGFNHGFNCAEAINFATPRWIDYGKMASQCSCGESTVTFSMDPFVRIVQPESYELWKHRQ
Tau FP inhib = qHTS for Inhibitors of Tau Fibril Formation, Fluorescence Polarization | Microtubule-associated protein tau (Homo sapiens), P10636 | Potency, µM (top dose mostly 57.7 µM), for inactives: at the highest dose activity, negative = inhibition, actives largely listed as inhibitors | K18 P301L tau heparin fibrillization, Alexa594 FP, 6 h | 0.39% of 280,000 active; note: nearly all actives have a fitted effect of over 55% in size
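Heparin (20 uM) drove fibril formation of recombinant tau K18 P301L, 15 uM unlabeled with 0.24 uM Alexa 594 label, for 6 hr at 37 C in 100 mM sodium acetate pH 7. Fluorescence polarization (555/632 nm) read 1 hr after 30 uM ThT.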
Numbers without * were called inactive; u = inconclusive; x = not tested or not shown; [ ] = another dose, or the depositor's remark. Unless noted, calls come from the whole dose curve; as a rule, active = well fitted curve in the direction sought with a large enough effect; inconclusive = small, poorly fitted or top-dose-only effect, or another doubt; inactive = no such curve, though single readings can be large; an effect the other way counts as inactive or inconclusive. Unless noted, % is set by controls: 0 for no effect and ±100 for the full control effect; potency is the fitted concentration of half-maximal effect.

SMILES | Tau fibril ThT | TexasRed fluor | TRb SRC2 PPI | Tau fluor counter | KDM4E inh | Tau FP inhib
O=C1NC(=S)N/C1=C/c1cc([N+](=O)[O-])ccc1O | 16µM* | -10% | -2% | -20% | 7% | -1%
CCSc1nnc(NC(=O)C(C)C)s1 | -2% | 0% | -5% | -3% | -4% | -1%
CC(C)COc1ccc(CNC(=S)NCc2ccccc2)cc1 | -22% | 1% | -2% | u | -4% | -8%
Cc1nc(N=Nc2cc(S(=O)(=O)O)c3cc([N+](=O)[O-])cc(S(=O)(=O)O)c3c2)c(COP(=O)(O)O)c(C=O)c1O | 8.9µM* | 28µM*[quencher] | 11% | 14µM*[quencher] | 7.9µM* | 20µM*
COc1ccc(S(=O)(=O)c2c(Nc3c(C)cccc3C)sc(C(=O)c3ccc(F)cc3)c2N)cc1 | 3% | u | -23% | -3% | x | -3%
COc1ccc(N/C=C/C(=O)c2ccc(Cl)cc2)cc1 | u | 0%[53 µM] | 1%[53 µM] | 0% | -3% | -1%
CC(=O)N=Cc1c(C)c(C#N)c(=O)n(C)c1O | u | 3% | 3% | -19% | u | -10%
COC(=O)C1=C(C)NC(=O)/C1=C\c1cc(C)n(-c2cccc(C)c2)c1C | 25µM* | -1% | 2% | u | -12% | 3%
O=C(CSc1nc2ccccc2[nH]1)N1CCN(c2ccc(F)cc2)CC1 | -12% | 0% | 3% | -8% | 10% | 6%
N#C/C(=C\c1ccc(N2CCOCC2)c([N+](=O)[O-])c1)c1nc2ccccc2[nH]1 | 5µM* | -5% | -21% | 22µM*[quencher] | -4% | -7%
O=CNC(n1cnc2c(N3CCOCC3)ncnc21)C(Cl)(Cl)Cl (configuration not stated) | x | 2% | 1% | -1% | 15% | 6%
O=C(Nc1ccccc1)c1ccc2nc(-c3ccco3)c(-c3ccco3)nc2c1 | u | -3% | -4% | u | u | u
O=C(Cn1cnc2cc([N+](=O)[O-])ccc2c1=O)Nc1cccc2ccccc12 | u | -1% | -7% | u | -14% | 3%
Cc1cc2ncn(C(=O)N3CCOCC3)c2cc1C | -3% | -2% | -6% | 3% | 4% | -1%
Cc1ccc(-c2nnc(Nc3ccc(C(N)=O)cc3)c3ccccc23)cc1S(=O)(=O)NCC1CCCO1 (configuration not stated) | -12% | -1% | -4% | -11% | -30% | 4%
O=C(Nc1ccc(N2CCOCC2)cc1)c1ccc([N+](=O)[O-])cc1 | 2.8µM* | -3% | 10% | -19% | -5% | 1%
O=C(CSCc1cccc(Cl)c1)Nc1ccccc1-c1ccccc1 | -14% | -2% | 0% | -10% | -9% | -10%
C(=N\Nc1nc(-c2ccccc2)cs1)/c1cccs1 | 14µM* | -2% | -3% | 13µM*[quencher] | -30% | 8%
COC(=O)C(C(C)=O)C1=C/C(=N\S(=O)(=O)c2ccc(C)cc2)c2ccccc2C1=O (configuration not stated) | 32µM* | -1% | 0% | u | u | u
CC(=O)Nc1ccc(-c2cc(-c3ccc(NC(C)=O)cc3)nc(-c3ccccc3)n2)cc1 | 15% | 4% | -20% | -8% | u | 14µM*
NC(=S)n1[nH]c(-c2ccc([N+](=O)[O-])cc2)c(N=Nc2ccc(Cl)cc2)c1=O | 4µM* | -3% | -2% | u | -5% | 9%
Cc1ccc2c(c1)N(C(=O)CSc1nncn1C)C(C)(C)c1ssc(=S)c1-2 | u | 2% | 2% | -20% | 9% | 11%
CC1=NN(c2ccccc2)C(=O)/C1=C\c1ccc(Br)s1 | 13µM* | -6% | -11% | u | 3.2µM* | -1%
Cc1cc(C)c2c(N)c(C(=O)N3CCc4ccccc4C3)sc2n1 | u | -1% | -2% | -11% | -7% | 0%
CN(C(=O)CCCOc1ccc2[nH]c(=O)ccc2c1)C1CCCCC1 | -7% | 1% | -3% | -6% | u | 12%
SMILES | Tau fibril ThT | TexasRed fluor | TRb SRC2 PPI | Tau fluor counter | KDM4E inh | Tau FP inhib
CCO[C@@H]1OC(C(=O)N2CCN(Cc3ccc4c(c3)OCO4)CC2)=C[C@H](c2coc3ccccc3c2=O)[C@H]1CCCO | 1% | -2% | -10% | 10% | 5% | 5%
COc1ccc(OC)c(NC2c3ncccc3C(=O)N2Cc2ccco2)c1 (configuration not stated) | -21% | 1% | -5% | -23% | 1% | 1%
O=C1C=CC(O)(c2cc(=O)c3c(O)cc(O)cc3o2)C=C1 | 13µM* | -2% | 3% | -25% | 0% | 11µM*
CC(=O)N(C[C@@H](O)CO)c1c(I)c(C(=O)NC[C@@H](O)CO)c(I)c(C(=O)NC[C@@H](O)CO)c1I | x | -2%[53 µM] | 3%[53 µM] | x | 4%[25.5 µM] | x
CC1=C(C(=O)Nc2ccccc2)C(c2cccnc2)n2nc(SCc3ccccc3F)nc2N1 (configuration not stated) | 14% | -1% | -3% | 12% | x | -7%
CC(C)c1ccc(Nc2cc(C(=O)NCCc3ccccc3)c3ccccc3n2)cc1 | 1% | -1% | -1% | u | x | 1%
C=CCOC(=O)C1=C(C)NC(SC)=C(C#N)C1c1cccs1 (configuration not stated) | -9% | 3% | -2% | -27% | -2% | -6%
O=C(O)c1ccccc1-c1nc2ccccc2n1-c1ccccc1 | 1% | -1% | -5% | 7% | 9% | 7%
CC1CCN(S(=O)(=O)c2ccc3nc(Nc4cccc(C(F)(F)F)c4)ccc3c2)CC1 | u | 0% | 2% | u | x | 28µM*
O=[N+]([O-])c1ccc(Nc2nc(N/N=C\c3ccc4c(c3)OCO4)nc(N3CCCCC3)n2)cc1 | 32µM* | -4% | 4% | u | -3% | 8%
O=C(/C=C/c1ccc(O)c(O)c1)c1ccc(S(=O)(=O)N2CCCCCC2)cc1 | u | -13% | u | u | 28µM* | 13%
CCOc1cc(/C=C2\C(=O)N(c3ccc(C(N)=O)cc3)N=C2C)ccc1OC(=O)c1cccs1 | u | -26% | u | u | u | u
O=C(Nc1cccc(Cl)c1)Nc1cccc(Cl)c1 | -10% | -1% | 0% | -22% | 4% | u
COc1ccccc1NCC(=O)N/N=C/C=C/c1ccccc1 | 14µM* | -2% | -4% | u | u | 4%
COc1ccc(NC(=O)Cn2c(=O)n(Cc3ccccc3OC)c(=O)c3cccnc32)cc1Cl | 20% | 4% | -6% | -27% | x | 25µM*
